MITF primary = MITF inhibitors, primary screen, biochemical, AlphaScreen, human; Microphthalmia-associated transcription factor (Homo sapiens), O75030; inhibition, % at 2.6 µM; AID 1259374, 2018; hit rate 0.91% among 650,000; AlphaScreen MITF homodimerization, bead proximity signal; in the data active = inhibition above about 50%;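 also: 0% = vehicle wells with protein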
GPR151 ag = activators of human GPR151, primary screen, cell-based, PathHunter beta-arrestin, luminescence. G-protein coupled receptor 151 (Homo sapiens), Q8TDV0. PathHunter beta-arrestin GPR151 cells. activation, % at 11.2 µM. hit rate 1% among 650,000. AID 1508602, 2020; in the data active = activation above about 4.9%;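 also: 0% = median of compound wells and 100% = cells with positive control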
TEAD-YAP block = TEAD-YAP interaction inhibition, primary screen, TEAD-YAP interaction inhibitor project, luminescence, HEK-TIYL cells | TEAD-Gal4/YAP UAS-luciferase luminescence | inhibition, % at 9.12 µM | hit rate 1.4% among 640,000 | AID 1259422, 2018; in the data active = inhibition above about 32%;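 also: 0% = median of test compound wells and 100% = reference inhibitor wells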
FBW7 activator = FBW7 E3 ligase activators, primary screen, biochemical, AlphaScreen, human; F-box/WD repeat-containing protein 7 (Homo sapiens), Q969H0; AlphaScreen FBW7–phospho-cyclin E peptide binding, activator screen; normalized activity (activation), % at 26.1 µM; hit rate 0.13% among 650,000; AID 1259310, 2017; in the data active = normalized activity above about 1.9%;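 also: purified mutant Fbw7 with reduced substrate affinity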
Target sequence (Q969H0 whole entry, looked up): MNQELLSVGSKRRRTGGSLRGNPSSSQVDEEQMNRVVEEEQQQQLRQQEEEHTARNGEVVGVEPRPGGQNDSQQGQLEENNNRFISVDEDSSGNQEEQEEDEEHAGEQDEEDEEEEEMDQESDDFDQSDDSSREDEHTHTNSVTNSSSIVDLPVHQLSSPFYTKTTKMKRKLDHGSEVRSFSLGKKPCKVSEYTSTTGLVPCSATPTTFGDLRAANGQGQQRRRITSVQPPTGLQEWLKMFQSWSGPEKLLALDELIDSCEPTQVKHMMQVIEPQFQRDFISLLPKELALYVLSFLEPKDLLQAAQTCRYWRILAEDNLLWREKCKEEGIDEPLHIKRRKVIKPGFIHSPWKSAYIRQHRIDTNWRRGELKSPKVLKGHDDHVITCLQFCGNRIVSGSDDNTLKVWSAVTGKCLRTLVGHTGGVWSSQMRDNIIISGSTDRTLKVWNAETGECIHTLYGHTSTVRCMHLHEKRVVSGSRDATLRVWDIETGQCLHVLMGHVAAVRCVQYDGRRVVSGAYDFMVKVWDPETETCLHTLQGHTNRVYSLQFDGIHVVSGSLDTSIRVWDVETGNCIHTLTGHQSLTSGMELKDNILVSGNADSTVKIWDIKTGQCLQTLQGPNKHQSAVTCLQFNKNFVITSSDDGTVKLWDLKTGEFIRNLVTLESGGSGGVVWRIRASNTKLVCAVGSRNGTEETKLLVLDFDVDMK
* = called active by the depositor. Hits are enriched below; roughly 3.5% of the tested compounds scored in any of these assays.

SMILES	MITF primary	GPR151 ag	TEAD-YAP block	FBW7 activator
CCOCCOC(=O)C1=C(C)NC2=C(C(=O)CC(c3ccccc3)C2)C1c1ccc(Br)cc1 (stereo not drawn)	-14	1	-5	0
CCCOc1ccc(CSc2n[nH]c(C)n2)cc1	-5	-3	82*	0
O=C1c2c(O)cc(O)cc2OC(c2ccc(O)c(O)c2)C1O (stereo not drawn)	14	2	-1	0
O=C(O)CC1S/C(=N/N=C/c2cccc([N+](=O)[O-])c2O)NC1=O (stereo not drawn)	91*	0	-8	-1
Cc1ccc(/C=C2\SC(=S)N(/N=C/c3ccc(C)o3)C2=O)o1	54*	0	7	-1
OCc1ccccc1-c1cnn2c(NCc3cccs3)ccnc12	-10	-1	63*	0
CCCN(CCC)c1ncnc(N)c1[N+](=O)[O-]	-11	-2	61*	0
COC(=O)C1=C(C)NC2=C(C(=O)CC(c3cccs3)C2)C1c1cc(OC)ccc1OC (stereo not drawn)	-5	3	33*	0
COc1ccc(CN=Cc2c(O)n(-c3ccc(OC)cc3)c(=O)[nH]c2=O)cc1	-4	-1	5	0
COc1cc(CNC2CCN(Cc3ccccc3)CC2)cc(OC)c1	6	0	10	0
CC(C)(C)c1ccc(C(=O)NCCOc2ccccc2F)cc1	4	-1	59*	1
CN1CCN(c2ccc(-c3nc4ccc(C(N)=O)cc4s3)cc2)CC1	-1	0	44*	0
COc1c(C)cc(S(=O)(=O)Nc2ccc3c(c2)N(C(=O)C2CC2)CC3)cc1C	5	1	43*	0
O=c1cc(N2CCN(c3ccccc3)CC2)[nH]c(=O)n1-c1ccc(Br)cc1	2	1	1	0
Cc1c(Cc2ccc3c(c2)OCO3)sc(NC(=O)c2ccc([N+](=O)[O-])o2)c1C#N	-3	2	4	0
CC(=O)Nc1cc(-c2ccnc(N)n2)ccc1NC(=O)COc1cccc(C)c1	1	0	18	0
COc1cc(C2C3=C(Nc4ncnn42)c2ccccc2CC3)cc(OC)c1OC (stereo not drawn)	13	1	68*	0
CC(C)(C)C(=O)N1CCC[C@@H](Cn2nc(-c3cccs3)ccc2=O)C1	12	0	66*	0
COc1ccc(CNC(=O)CCCn2c(SCC(=O)NCc3ccccc3)nc3cc4c(cc3c2=O)OCO4)cc1	-9	2	-2	0
COc1ccc(-n2nc(C(=O)NCC(=O)Nc3ccc(OC)c(OC)c3)c3ccccc3c2=O)cc1	3	0	-6	0
COc1cc(Nc2cc(C)nc(Nc3cc(OC)c(OC)c(OC)c3)n2)cc(OC)c1OC	-4	0	24	0
Cc1c(O)ccc(/C=N/Nc2ncccc2[N+](=O)[O-])c1O	-5	-9	71*	0
CCOC(=O)c1sc(NC(=S)NC(=O)c2ccccc2F)nc1C	-1	-1	10	0
CCn1c(C2=C(O)Cn3c2nc(=O)c2cc(C)ccc23)nc2ccccc21	8	0	5	0
O=C(O)C1Nc2c(O)cccc2C2C=CCC12 (stereo not drawn)	108*	2	-3	0
SMILES	MITF primary	GPR151 ag	TEAD-YAP block	FBW7 activator
COc1cccc(CNC(=O)CNc2ccc(-c3ccnc(N)n3)cc2C(=O)N2CCOCC2)c1	10	0	-5	0
CCCNC(=O)CCC(=O)Nc1ncc(-c2ccc(C)cc2)n1C	-1	-1	93*	0
CCOC(=O)CSc1nnnn1-c1ccccc1OCC	8	1	-5	0
N#Cc1c(NC(=O)c2cccc3ccccc23)sc2c1CCCC2	-5	0	43*	0
CNC(=O)c1ccccc1Nc1cc(NC(=O)Cc2ccc(F)cc2)ncc1C(F)(F)F	-7	0	72*	0
COCCCNC(=O)/C(C#N)=C/c1cc(C)n(-c2sc3c(c2C#N)CCCC3)c1C	-7	0	59*	0
COc1cc(C)ccc1OCCN1CCNCC1	20	1	4	0
COc1ccccc1NC(=O)Cn1cnc2sc(C(=O)N3CCN(c4ccccc4OC)CC3)c(C)c2c1=O	14	-1	10	2.1*
OCCN(Cc1ccccc1)Cc1ccccc1Cl	14	0	-1	0
O=C(Nc1cccc2cnccc12)c1cccc(S(=O)(=O)N2CCCCCC2)c1	8	1	38*	0
CC(=O)Nc1ccc(N2CCCS2(=O)=O)cc1	7	-2	4	0
